In the supplement of paper PMC11732987, “Enantioselective OTUD7B fragment discovery through chemoproteomics screening and high-throughput optimisation” (Communications Chemistry, 2025):

Columns and labels:
Test in all cases: log2 ratio of Biotin-Ahx-Ub-VS probe labelling (fragment/DMSO); higher = less target engagement (more negative = stronger competition), active = hit call of the paper (q ≤ 0.05, log2 ratio ≤ -1)
Settings in all cases: compound concentration: 200 uM; treatment time: 3 h
[1] = compound: CC(C)CN(C1CC1)C(=O)CCl
Method in brief: (§1)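 Labelling with Biotin-Ahx-Ub-VS (0.5 µM final, 1 h) followed a 3 h triplicate treatment of HEK293T lysate (495 µg per sample, Tris/CHAPS/IGEPAL buffer with protease inhibitors) with fragment at 200 µM or vehicle. Labelled DUBs were NeutrAvidin-enriched, digested with LysC and trypsin, and run by diaPASEF LC-MS/MS. The values, average log2 fragment/vehicle ratios by unpaired t-test, come from global-median-normalised Spectronaut label-free quantities. Proteins with ≥2 unique peptides were used.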

[2] = compound: CC(NC(=O)CCl)c1cccs1
Method in brief: as §1

[3] = compound: CC1CCCCC1NC(=O)CCl
Method in brief: as §1

[4] = compound: CC1CCCCN1C(=O)CCl
Method in brief: as §1

[5] = compound: CC1CN(CC(C)O1)C(=O)CCl
Method in brief: as §1

[6] = compound: CN(C1CCCCC1)C(=O)CCl
Method in brief: as §1

[7] = compound: Cc1cc(NC(=O)CCl)no1
Method in brief: as §1

[8] = compound: Cc1cccc(NC(=O)CCl)c1
Method in brief: as §1

[9] = compound: Cc1nc(NC(=O)CCl)sc1C
Method in brief: as §1

[10] = compound: Cc1nnc(NC(=O)CCl)s1
Method in brief: as §1

[11] = compound: Cl.Cc1ncsc1CNC(=O)CCl
Method in brief: as §1

[12] = compound: ClCC(=O)N1CCCCCCC1
Method in brief: as §1

[13] = compound: ClCC(=O)NC1(CCCC1)C#N
Method in brief: as §1

[14] = compound: ClCC(=O)NCC1CCC1
Method in brief: as §1

[15] = compound: ClCC(=O)NCC1CCCO1
Method in brief: as §1

[16] = compound: ClCC(=O)NCc1ccco1
Method in brief: as §1

[17] = compound: ClCC(=O)Nc1cccc(Cl)c1
Method in brief: as §1

Measured: log2 ratio of Biotin-Ahx-Ub-VS probe labelling

UniProt O00487
Sequence of UniProt O00487 (O00487 whole entry): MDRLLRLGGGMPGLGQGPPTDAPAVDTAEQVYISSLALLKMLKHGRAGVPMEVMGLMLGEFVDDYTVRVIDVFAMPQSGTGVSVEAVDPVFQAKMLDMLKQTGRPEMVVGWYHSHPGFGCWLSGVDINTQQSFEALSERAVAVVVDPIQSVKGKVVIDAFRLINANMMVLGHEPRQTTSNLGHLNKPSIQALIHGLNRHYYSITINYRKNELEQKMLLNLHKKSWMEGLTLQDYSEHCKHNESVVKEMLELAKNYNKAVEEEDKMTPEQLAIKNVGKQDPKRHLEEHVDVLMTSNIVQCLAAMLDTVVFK
inactive: [1] -0.123 | [2] -0.134 | [3] -0.0855 | [4] -0.115 | [5] -0.19 | [6] -0.0571 | [7] 0.0118 | [8] -0.116 | [9] -0.0519 | [10] -0.139 | [11] 0.0936 | [12] -0.0818 | [13] -0.263 | [14] -0.192 | [15] -0.162 | [16] -0.0244 | [17] -0.0223

USP22 (UniProt Q9UPT9)
Sequence of UniProt Q9UPT9 (Q9UPT9 whole entry): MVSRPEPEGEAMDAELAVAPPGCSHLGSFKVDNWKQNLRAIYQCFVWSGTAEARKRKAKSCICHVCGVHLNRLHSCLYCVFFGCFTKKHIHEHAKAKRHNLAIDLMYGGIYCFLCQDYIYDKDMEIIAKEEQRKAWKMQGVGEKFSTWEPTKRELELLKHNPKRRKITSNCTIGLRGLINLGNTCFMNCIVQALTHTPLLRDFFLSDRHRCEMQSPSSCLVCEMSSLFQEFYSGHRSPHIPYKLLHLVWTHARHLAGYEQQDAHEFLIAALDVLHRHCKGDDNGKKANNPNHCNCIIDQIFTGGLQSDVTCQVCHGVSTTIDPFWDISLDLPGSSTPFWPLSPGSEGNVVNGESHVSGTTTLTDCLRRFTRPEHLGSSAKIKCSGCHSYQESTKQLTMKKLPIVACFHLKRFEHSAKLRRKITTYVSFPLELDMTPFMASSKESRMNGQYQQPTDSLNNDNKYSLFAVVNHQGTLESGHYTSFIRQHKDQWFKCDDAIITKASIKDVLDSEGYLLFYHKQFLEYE
inactive: [1] 0.0555 | [2] 0.184 | [3] -0.0563 | [4] 0.000369 | [5] 0.0274 | [6] 0.0658 | [7] -0.433 | [8] -0.357 | [9] -0.117 | [10] 0.0632 | [11] 0.00275 | [12] -0.145 | [13] 0.0376 | [14] 0.219 | [15] -0.0487 | [16] 0.0686 | [17] -0.655

VCPIP1 (UniProt Q96JH7)
Sequence of UniProt Q96JH7 (Q96JH7 whole entry): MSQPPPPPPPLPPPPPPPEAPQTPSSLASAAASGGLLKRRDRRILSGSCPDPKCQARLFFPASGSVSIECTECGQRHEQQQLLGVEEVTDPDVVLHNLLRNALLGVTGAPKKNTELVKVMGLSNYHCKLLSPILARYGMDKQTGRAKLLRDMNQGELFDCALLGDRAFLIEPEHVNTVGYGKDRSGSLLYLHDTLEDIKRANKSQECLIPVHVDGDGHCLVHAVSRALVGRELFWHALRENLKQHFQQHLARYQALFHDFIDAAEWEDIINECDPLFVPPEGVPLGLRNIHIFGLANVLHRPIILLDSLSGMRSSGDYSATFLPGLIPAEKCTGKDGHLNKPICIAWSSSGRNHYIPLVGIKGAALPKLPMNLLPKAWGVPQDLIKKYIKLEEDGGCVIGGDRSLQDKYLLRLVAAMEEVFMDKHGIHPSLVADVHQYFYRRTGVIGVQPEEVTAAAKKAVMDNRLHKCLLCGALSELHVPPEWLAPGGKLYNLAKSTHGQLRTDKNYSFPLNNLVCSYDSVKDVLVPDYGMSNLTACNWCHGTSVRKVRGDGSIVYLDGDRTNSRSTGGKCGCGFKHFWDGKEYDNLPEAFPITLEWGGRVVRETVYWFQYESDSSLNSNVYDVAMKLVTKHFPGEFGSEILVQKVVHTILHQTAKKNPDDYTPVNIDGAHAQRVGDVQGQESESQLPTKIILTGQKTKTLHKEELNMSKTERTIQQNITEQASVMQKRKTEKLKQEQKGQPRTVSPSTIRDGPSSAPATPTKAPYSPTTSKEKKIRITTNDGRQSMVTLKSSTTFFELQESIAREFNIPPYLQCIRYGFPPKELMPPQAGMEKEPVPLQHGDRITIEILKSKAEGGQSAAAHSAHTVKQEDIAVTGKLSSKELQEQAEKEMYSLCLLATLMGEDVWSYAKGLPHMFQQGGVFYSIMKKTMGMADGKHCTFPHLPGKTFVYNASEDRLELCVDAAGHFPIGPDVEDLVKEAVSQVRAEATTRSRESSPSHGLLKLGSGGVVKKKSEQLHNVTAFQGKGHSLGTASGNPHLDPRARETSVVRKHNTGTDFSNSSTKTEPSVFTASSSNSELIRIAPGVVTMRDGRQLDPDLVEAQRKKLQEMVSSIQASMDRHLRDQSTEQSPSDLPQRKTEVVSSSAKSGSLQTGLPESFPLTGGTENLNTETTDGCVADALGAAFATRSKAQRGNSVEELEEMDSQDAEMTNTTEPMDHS
inactive: [1] -0.221 | [3] -0.946 | [4] -0.492 | [5] -0.305 | [6] -0.056 | [9] -0.628 | [10] -0.412 | [12] -0.205 | [13] -0.518 | [14] -0.707 | [15] -0.226 | [16] -0.695
active: [2] -1.63 | [7] -1.46 | [8] -1.21 | [11] -1.34 | [17] -2.08

USP36 (UniProt Q9P275)
Sequence of UniProt Q9P275 (Q9P275 whole entry): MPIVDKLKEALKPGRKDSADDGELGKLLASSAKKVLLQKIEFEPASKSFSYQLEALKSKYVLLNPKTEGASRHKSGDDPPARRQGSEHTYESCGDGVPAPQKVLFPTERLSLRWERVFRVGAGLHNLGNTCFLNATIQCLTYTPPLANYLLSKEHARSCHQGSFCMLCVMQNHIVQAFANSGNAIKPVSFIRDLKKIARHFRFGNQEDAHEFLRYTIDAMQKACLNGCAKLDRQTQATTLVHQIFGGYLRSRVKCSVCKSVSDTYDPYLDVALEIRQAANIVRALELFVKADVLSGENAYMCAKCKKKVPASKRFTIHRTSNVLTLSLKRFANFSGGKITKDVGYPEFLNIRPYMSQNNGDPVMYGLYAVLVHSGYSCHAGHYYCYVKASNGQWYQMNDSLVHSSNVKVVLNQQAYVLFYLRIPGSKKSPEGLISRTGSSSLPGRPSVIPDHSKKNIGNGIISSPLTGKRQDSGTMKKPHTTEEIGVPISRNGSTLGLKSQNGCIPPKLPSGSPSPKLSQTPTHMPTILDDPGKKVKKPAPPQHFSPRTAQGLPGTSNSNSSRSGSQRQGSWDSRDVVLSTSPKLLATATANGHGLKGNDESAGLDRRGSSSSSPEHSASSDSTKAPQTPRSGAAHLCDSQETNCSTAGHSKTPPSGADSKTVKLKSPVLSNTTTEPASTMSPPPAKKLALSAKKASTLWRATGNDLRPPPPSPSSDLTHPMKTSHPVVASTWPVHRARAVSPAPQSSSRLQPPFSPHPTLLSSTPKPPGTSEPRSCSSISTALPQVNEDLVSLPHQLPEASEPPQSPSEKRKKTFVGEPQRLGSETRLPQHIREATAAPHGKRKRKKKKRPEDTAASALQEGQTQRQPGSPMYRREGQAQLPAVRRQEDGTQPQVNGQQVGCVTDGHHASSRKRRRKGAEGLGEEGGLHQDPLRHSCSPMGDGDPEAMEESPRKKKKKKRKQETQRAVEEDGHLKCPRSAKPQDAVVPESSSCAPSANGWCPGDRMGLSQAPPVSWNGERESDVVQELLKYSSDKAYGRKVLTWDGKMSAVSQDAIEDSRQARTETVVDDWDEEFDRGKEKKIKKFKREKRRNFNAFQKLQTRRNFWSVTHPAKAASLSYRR
inactive: [1] -0.165 | [2] 0.124 | [3] -0.354 | [4] -0.058 | [5] -0.116 | [6] -0.0255 | [7] -0.0892 | [8] -0.141 | [9] -0.166 | [10] -0.233 | [11] 0.171 | [12] -0.19 | [13] -0.191 | [14] -0.134 | [15] -0.189 | [16] -0.185 | [17] -0.132

UniProt Q5T2D3
Sequence of UniProt Q5T2D3 (Q5T2D3 whole entry): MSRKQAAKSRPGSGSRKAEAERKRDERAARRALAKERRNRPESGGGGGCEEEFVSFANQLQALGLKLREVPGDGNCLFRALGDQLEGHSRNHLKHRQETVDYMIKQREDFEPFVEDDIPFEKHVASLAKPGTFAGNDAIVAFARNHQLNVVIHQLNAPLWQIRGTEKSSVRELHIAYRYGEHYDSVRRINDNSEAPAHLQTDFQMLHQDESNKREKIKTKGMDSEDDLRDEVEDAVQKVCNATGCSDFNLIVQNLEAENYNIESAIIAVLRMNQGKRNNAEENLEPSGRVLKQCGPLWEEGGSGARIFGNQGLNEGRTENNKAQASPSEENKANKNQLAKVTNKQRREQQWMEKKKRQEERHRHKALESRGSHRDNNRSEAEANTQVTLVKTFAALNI
inactive: [1] 0.0213 | [2] -0.301 | [3] -0.208 | [4] -0.128 | [5] -0.269 | [6] -0.159 | [7] -0.226 | [8] -0.0544 | [9] -0.17 | [10] -0.141 | [11] -0.0477 | [12] -0.0257 | [13] -0.314 | [14] -0.239 | [15] -0.00242 | [16] -0.0389 | [17] -0.998

USP8 (UniProt P40818)
inactive: [1] 0.058 | [2] -0.288 | [3] -0.13 | [4] -0.147 | [5] -0.531 | [6] -0.314 | [7] -0.16 | [8] -0.0703 | [9] -0.125 | [10] -0.197 | [11] -0.245 | [12] -0.233 | [13] -0.572 | [14] -0.442 | [15] 0.167 | [16] -0.538 | [17] -0.963

OTUD7B (UniProt Q6GQQ9)
inactive: [1] 0.0222 | [4] -0.521 | [5] -0.504 | [6] -0.33 | [8] -0.708 | [9] -0.151 | [10] -0.187 | [11] -0.43 | [12] -0.18 | [15] -0.129 | [16] -0.96
active: [2] -1.59 | [3] -1.86 | [7] -1.28 | [13] -1.84 | [14] -1.31 | [17] -1.56

UniProt P51784
inactive: [1] -0.051 | [2] 0.138 | [3] 0.0474 | [4] -0.248 | [5] -0.0132 | [6] 0.0405 | [7] -0.202 | [8] -0.227 | [9] 0.0778 | [10] -0.209 | [11] 0.0993 | [12] -0.126 | [13] -0.072 | [14] -0.102 | [15] 0.104 | [16] -0.104 | [17] -0.628

YOD1 (UniProt Q5VVQ6)
Sequence of UniProt Q5VVQ6 (Q5VVQ6 whole entry): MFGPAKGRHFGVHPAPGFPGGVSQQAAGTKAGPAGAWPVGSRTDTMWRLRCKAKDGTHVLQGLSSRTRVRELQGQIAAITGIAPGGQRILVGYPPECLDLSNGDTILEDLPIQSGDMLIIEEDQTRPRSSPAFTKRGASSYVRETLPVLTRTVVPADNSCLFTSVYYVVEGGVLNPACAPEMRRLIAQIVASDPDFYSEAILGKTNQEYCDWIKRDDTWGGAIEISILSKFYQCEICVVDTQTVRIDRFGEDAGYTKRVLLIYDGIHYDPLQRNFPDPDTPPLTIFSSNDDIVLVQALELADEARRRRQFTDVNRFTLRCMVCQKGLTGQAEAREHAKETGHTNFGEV
inactive: [1] 0.253 | [2] 0.0444 | [3] 0.0365 | [4] -0.412 | [5] -0.152 | [6] 0.18 | [7] -0.323 | [8] -0.308 | [9] 0.241 | [10] -0.155 | [11] -0.266 | [12] 0.106 | [13] 0.0345 | [14] 0.0106 | [15] 0.189 | [16] 0.0867 | [17] -0.836

PSMD7 (UniProt P51665)
Sequence of UniProt P51665 (P51665 whole entry): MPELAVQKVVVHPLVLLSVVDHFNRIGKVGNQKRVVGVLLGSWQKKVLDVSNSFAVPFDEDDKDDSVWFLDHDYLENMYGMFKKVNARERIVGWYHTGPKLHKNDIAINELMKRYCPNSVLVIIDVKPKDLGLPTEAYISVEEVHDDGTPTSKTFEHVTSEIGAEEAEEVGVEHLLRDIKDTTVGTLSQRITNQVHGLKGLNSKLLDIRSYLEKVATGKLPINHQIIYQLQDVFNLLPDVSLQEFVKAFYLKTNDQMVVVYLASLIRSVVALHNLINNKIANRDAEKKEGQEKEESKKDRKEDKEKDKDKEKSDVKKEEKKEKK
inactive: [1] -0.0028 | [2] -0.0716 | [3] 0.132 | [4] -0.25 | [5] -0.394 | [6] -0.133 | [7] -0.0871 | [8] -0.0249 | [9] 0.0653 | [10] -0.0837 | [11] -0.291 | [12] -0.184 | [13] -0.279 | [14] -0.286 | [15] 0.0364 | [16] -0.47 | [17] -0.124

BAP1 (UniProt Q92560)
Sequence of UniProt Q92560 (Q92560 whole entry): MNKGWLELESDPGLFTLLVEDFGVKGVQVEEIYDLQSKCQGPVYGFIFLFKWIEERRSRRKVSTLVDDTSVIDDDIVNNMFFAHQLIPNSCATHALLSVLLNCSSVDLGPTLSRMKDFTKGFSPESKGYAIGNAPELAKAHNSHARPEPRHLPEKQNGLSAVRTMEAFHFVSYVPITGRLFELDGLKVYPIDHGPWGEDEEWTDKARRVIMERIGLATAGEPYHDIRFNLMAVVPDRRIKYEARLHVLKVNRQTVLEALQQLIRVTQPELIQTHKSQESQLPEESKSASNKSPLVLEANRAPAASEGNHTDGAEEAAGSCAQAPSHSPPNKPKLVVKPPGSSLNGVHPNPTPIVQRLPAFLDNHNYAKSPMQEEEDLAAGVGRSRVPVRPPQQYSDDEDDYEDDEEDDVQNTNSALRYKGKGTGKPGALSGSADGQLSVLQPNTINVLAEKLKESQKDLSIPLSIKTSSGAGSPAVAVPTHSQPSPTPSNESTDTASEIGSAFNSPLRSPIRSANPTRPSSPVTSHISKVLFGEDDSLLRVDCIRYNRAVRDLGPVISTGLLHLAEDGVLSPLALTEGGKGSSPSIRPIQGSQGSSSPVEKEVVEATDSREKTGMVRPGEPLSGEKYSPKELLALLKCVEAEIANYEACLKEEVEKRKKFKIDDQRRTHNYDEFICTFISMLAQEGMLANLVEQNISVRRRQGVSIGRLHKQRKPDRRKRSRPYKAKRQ
active: [2] -2.33 | [3] -1.53 | [7] -2.59 | [8] -1.83 | [9] -1.05 | [10] -1.34 | [11] -2.85 | [13] -3.06 | [14] -1.81 | [16] -1.81 | [17] -2.97
inactive: [1] 0.0148 | [4] -0.422 | [5] -0.661 | [6] -0.252 | [12] -0.0644 | [15] -0.549

USP34 (UniProt Q70CQ2)
inactive: [1] -0.0417 | [2] -0.172 | [3] -0.119 | [4] -0.00177 | [5] -0.247 | [6] -0.0987 | [7] -0.256 | [8] -0.0637 | [9] -0.0566 | [10] -0.451 | [11] -0.0758 | [12] -0.0409 | [13] -0.0189 | [14] 0.000583 | [15] 0.219 | [16] -0.146 | [17] -0.774
